# From PubChem BioAssay (NCI)
# This is part of a sample that, as a whole, favours compounds with a hit. Of some 83,000 tested, about 20% had one in any assay.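 Treatment: one concentration, 48 hours, 96-well format. Scoring: percent growth, with anything below 10 considered active.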 A number with no mark means an inactive call. Calls of active or inactive are those of the source.
# Test system: MDA-MB-468 breast
# Experiment: NCI-60 one-dose screen, 48 h (100 = growth as untreated, 0 = no growth, -100 = all killed)
# Conditions: 10 µM unless noted
row,Compound,growth
1,O=C1/C(=C/c2ccc(F)cc2)COc2ccc(O)c(O)c21,-2.42% (active)
2,COc1ccc2c(c1)C/C(=C\c1cc(-c3ccc4c(c3)OCO4)n[nH]1)C2=O,37.8%
3,COc1cc(NC(=O)CCl)ccc(=O)c1,75.6%
4,COc1ccc(C2=Nc3c(C)nn(-c4ccccc4)c3NC(c3ccc(Oc4ccnc5cc(Cl)ccc45)c(OC)c3)C2)cc1 (stereo not given),80.3%
5,CN(C)c1ccc(C#Cc2c(F)cccc2Cl)cc1,8.33% (active)
6,CCOc1nc(-c2ccccc2)cc2c(O)c(C(=O)n3nc(C)cc3C)[nH]c(=O)c12,99.1%
7,COc1cc(/C=C/C(=O)c2ccc(O)c(CN3CCN(c4cc5c(cc4F)c(=O)c(C(=O)O)cn5C4CC4)CC3)c2)cc(OC)c1OC,6.61% (active)
8,CNC(=O)c1cc(Oc2ccc3nc(NC(=O)Nc4ccc(N5CCC(N(C)C)CC5)cc4)sc3c2)ccn1,76.3%
9,CC(C)CCC[C@@H](C)[C@H]1CC[C@H]2[C@@H](Nc3ccc(O)cc3)CCC[C@]12C,-13.8% (active)
10,CC[C@@]1(O)C(=O)OCc2c1cc1n(c2=O)Cc2cc3c(CN(C)C)c(O)ccc3nc2-1,-58.2% (active)
11,COc1ccc2c(c1)c(/C(O)=C1\COC(=O)C1=O)cn2Cc1ccc(F)cc1,100%
12,CN(C)N1C(=O)c2c(Cl)c(Cl)c(Cl)c(Cl)c2C1=O,96.1%
13,Cc1cc(=O)n2n1-c1ccc(Cl)cc1NC(=O)C2,101%
14,COc1cc(NC(=O)CCSc2nc3ccccc3c(=O)n2CCc2ccccn2)cc(OC)c1OC,91.8%
15,O=S(=O)(OCCOS(=O)(=O)c1ccccc1)c1ccccc1,95%
16,Nc1ncnc2c1CN(Cc1ccccc1)CC2,112%
17,Cn1ccnc1C(=O)/C=C/c1ccc(CNC(=O)c2ccc(Cl)cc2)cc1,-14.5% (active)
18,Nc1nc(-c2ccccn2)cc(-c2cc(-c3ccccn3)nc(N)n2)n1,98.7%
19,COc1ccc(S(=O)(=O)n2c3ccccc3n3ncc(-c4nnc(C)o4)c23)cc1,-19.5% (active)
20,COc1cc2cn3c4ccc(O)cc4nc(N)c3c2cc1OC,-32.3% (active)

row,Compound,growth
1,O=C1C(=O)c2ccccc2C(O)=C1CCCc1ccc(C2CCCCC2)cc1,17.5%
2,COc1ccc(OC)c(/C=C/c2nc(=S)n(-c3ccc(Cl)cc3)[nH]2)c1,38.8%
3,CCOC(=O)CC(C)=N,92.8%
4,Cc1ccc(C23CCC(=O)N2CCc2cncn23)cc1 (stereo not given),85.2%
5,C(=N\Nc1nc(N/N=C/c2ccc3c(c2)OCO3)nc(N2CCCCC2)n1)/c1ccc2c(c1)OCO2,81.6%
6,O=c1c(/C=C/c2c(O)ccc3ccccc23)nnc2sc(-c3cccc([N+](=O)[O-])c3)nn12,40.9%
7,COc1ccccc1N1CCCCC1,118%
8,Cc1ccc(NCCN(C)CC(C)O)c2c(=O)c3ccccc3sc12 (stereo not given),13.5%
9,CCCCN(CCCC)CCCn1c(=O)c2sc3ncccc3c2n2nnc(-c3ccccc3)c12,109%
10,COc1ccc(-c2nn(C(=O)c3cc(OC)c(OC)c(OC)c3)c3cc(N)ccc23)cc1,-1.08% (active)
11,CCOC(=O)c1ccc(NC(=O)NC2=NCCS2)cc1,29.6%
12,O=C(c1ccc(-c2ccccc2)cc1)c1ccc([N+](=O)[O-])cc1,108%
13,CC(=O)Oc1c(C)c(OC(C)=O)c2c(c1C(C)=O)OC1CC(=O)C(C(C)=O)=C(O)C21C (stereo not given),90.1%
14,CCN(C(=O)N1CCN(c2cc3c(cc2F)c(=O)c(C(=O)O)cn3C2CC2)CC1)c1nc(-c2ccccc2)cs1,13%
15,CCCCCN(CCCCC)C(=O)C(CCC(=O)O)NC(=O)c1ccc(Cl)c(Cl)c1 (stereo not given),106%
16,COc1cc2cc(Oc3ccc(NC(=O)Nc4ccc(Cl)c(Cl)c4)cc3)c(C)nc2cc1OCCN1CCOCC1,33.9%
17,COc1ccc(-c2ccc3cnc4sc(-c5ccc(OC)cc5)nc4c3n2)cc1,96.5%
18,COc1cc(OC)c(C(=O)/C=C/c2cccc(C#N)c2)c(OC)c1,-13.8% (active)
19,CSc1nnc(-c2cc3c([nH]c4ccccc43)c(-c3cccc(O)c3)n2)n1-c1ccccc1,33.4%
20,CC1=C(SCCC(=O)OC(C[Se]C2=C(C)C(=O)c3ccccc3C2=O)C(=O)NCCCCCC(=O)OCc2ccccc2)C(=O)c2ccccc2C1=O (stereo not given),30.5%
